Assay [1] can be described thus: A CellTox Green Cytotoxicity Assay to monitor cytotoxicity in HEK293 cells - 32 hour (AID 1224881). Further: nearly all actives have a fitted effect of over 40% in size. Further: potency means the concentration at half of the fitted maximal effect. The essentials:
(§1)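 Homogeneous no-lysis format: HEK293 cell suspension mixed with CellTox Green reagent, seeded, incubated 5 h at 37 C/5% CO2, then dosed by pintool with compound in DMSO.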

A short description of assay [2]: A CellTox Green Cytotoxicity Assay to monitor cytotoxicity in HepG2 cells - 0 hour (AID 1224882). Further: nearly all actives have a fitted effect of over 35% in size. The essentials: (§2)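 Fluorescent DNA-binding dye, 600 HepG2 cells/well, 5 h preincubation then compound in DMSO; same plates read at 0–40 h, 37 C.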
A short description of assay [3]: A CellTox Green Cytotoxicity Assay to monitor cytotoxicity in HepG2 cells - 32 hour (AID 1224883). Further: nearly all actives have a fitted effect of over 50% in size. Further: potency means the concentration at half of the fitted maximal effect. The essentials: as §2
Assay [4] in a line: A CellTox Green Cytotoxicity Assay to monitor cytotoxicity in HEK293 cells - 8 hour (AID 1224884). Further: nearly all actives have a fitted effect of over 35% in size. The essentials:
as §1

The nature of assay [5]: qHTS RealTime-Glo MT Cell Viability Assay in HepG2 cells - 16 hour (AID 1224885). Further: nearly all actives have a fitted effect of over 50% in size. The essentials:
(§3)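 Compound treatment began 5 h after plating HepG2 cells (600/well) with NanoLuc luciferase and prosubstrate. Plates stayed at 37 C for 40 h; luminescence was captured at six time points, 0 h through 40 h.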

The nature of assay [6]: qHTS RealTime-Glo MT Cell Viability Assay in HEK293 cells - 24 hour (AID 1224886). Further: nearly all actives have a fitted effect of over 50% in size. Further: potency means the concentration at half of the fitted maximal effect. The essentials: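 Quantitative high-throughput screen of the Tox21 10K library in HEK293: cells and RealTime-Glo reagents plated together, compound added at 5 h, luminescence monitored through 40 h at 37 C.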
For orientation: qHTS replaces the single test concentration by a dilution series.

A short description of assay [7]: qHTS RealTime-Glo MT Cell Viability Assay in HEK293 cells - 8 hour (AID 1224887). Further: top concentration of the series differs between compounds; nearly all actives have a fitted effect of over 50% in size. The essentials:
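Measured as luminescence from the same continuously cultured HEK293 wells at successive time points (0, 8, 16, 24, 32, 40 h) after compound addition. Reagent present from seeding; dosing at 5 h; incubation 37 C.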

Assay [8] can be described thus: A CellTox Green Cytotoxicity Assay to monitor cytotoxicity in HEK293 cells - 16 hour (AID 1224888). Further: nearly all actives have a fitted effect of over 35% in size. The essentials:
as §1

A short description of assay [9]: qHTS RealTime-Glo MT Cell Viability Assay in HepG2 cells - 0 hour (AID 1224889). Further: nearly all actives have a fitted effect of over 50% in size. The essentials:
as §3

Assay [10] can be described thus: A CellTox Green Cytotoxicity Assay to monitor cytotoxicity in HepG2 cells - 8 hour (AID 1224890). Further: nearly all actives have a fitted effect of over 45% in size. The essentials: as §2
Assay [11] in a line: qHTS assay to identify small molecule antagonists of the androgen receptor (AR) signaling pathway using the MDA cell line in the presence of 0.5 nM R1881 - cell viability counter screen (AID 1259242). Further: nearly all actives have a fitted effect of over 45% in size. The essentials: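 Human breast carcinoma MDA-kb2 cells, cultured without CO2, receive compounds alongside 0.5 nM (final) R1881 agonist. After 16 hr at 37C, viability is taken as live-cell protease signal.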

The target in assay [12] is Estrogen receptor (Homo sapiens) (UniProt P03372). The assay can be described thus: qHTS assay to identify small molecule antagonists of the estrogen receptor alpha (ER-alpha) signaling pathway using the BG1 cell line in the presence of 0.1 nM 17-beta-estradiol (AID 1259244). Further: nearly all actives have a fitted effect of over 50% in size. The essentials:
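Seeding of stripped-serum-adapted VM7Luc4E2 cells, 24 h attachment, compound transfer, then 0.1 nM final 17beta-estradiol; after 22 h incubation, ONE-Glo reagent and luminescence reading.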

The nature of assay [13]: qHTS assay to identify small molecule HDAC inhibitors (AID 1259364). Further: potency means the concentration at half of the fitted maximal effect.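 Further: wild-type HCT-116 cells with endogenous class I/II HDAC activity; nearly all actives have a fitted effect of over 45% in size.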 The essentials: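 After a 2 hr compound incubation (37C, 5% CO2), HCT-116 cells seeded at 1,500/well the day before received HDAC-Glo reagent; signal read as luminescence after 30 min at room temperature.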
Assay [14] can be described thus: qHTS assay to identify small molecule HDAC inhibitors - cell viability counter screen (AID 1259365). The essentials: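 Luminescence from CellTiter-Glo, developed 30min at room temperature, reports viability of wild-type HCT-116 cells treated 2hr with compounds at 37 C and 5% CO2 after overnight plating.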
Assay [15] can be described thus: qHTS assay to identify small molecule agonists of the sonic hedgehog signaling (Shh) pathway - cell viability counter screen (AID 1259366). Further: nearly all actives have a fitted effect of over 50% in size. The essentials: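 Cytotoxicity counter screen run in the same wells as the Shh reporter assay. NIH/3T3 cells carrying a Gli1 response element–driven luciferase were treated with DMSO-dissolved compounds for 24hr, and live-cell protease activity was measured with CellTiter-Fluor.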

Assay [16] can be described thus: qHTS assay to identify small molecule antagonists of the sonic hedgehog signaling (Shh) pathway - cell viability counter screen (AID 1259367). Further: nearly all actives have a fitted effect of over 55% in size. The essentials:
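Viability was read by CellTiter-Fluor fluorescence in the same wells, reagent added 23 hr into compound treatment and incubated 1 hr at 37C. The 3T3 Gli1-Luc reporter cells (2,000/well) received conditioned medium after compound and ran 24 hr.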

Assay [17] can be described thus: qHTS assay to identify small molecule agonists of the sonic hedgehog signaling (Shh) pathway (AID 1259368; calls by dose curve;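 further: NIH/3T3-derived 3T3Gli1-Luc cells carrying a stable Gli1-driven firefly luciferase reporter; series mostly up to about 92 µM; nearly all actives have a fitted effect of over 15% in size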). The essentials:
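Stable NIH/3T3 Gli1-Luc reporter clone; 24 hr cpd exposure after a 4 hr settling period; luminescence endpoint.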

Assay [18] can be described thus: qHTS assay to identify small molecule antagonists of the estrogen receptor alpha (ER-alpha) signaling pathway using the BG1 cell line in the presence of 0.1 nM 17-beta-estradiol - cell viability counter screen (AID 1259241). Further: nearly all actives have a fitted effect of over 40% in size. The essentials:
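VM7Luc4E2, 4,000 cells/well, phenol red-free medium + 10% charcoal-stripped FBS; 24 hr plating; cpd + 0.1 nM E2 final, 22 hr 37C/5% CO2; CellTiter-Fluor 30 min, fluorescence.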

In assay [19] the target is Androgen receptor (Homo sapiens) (UniProt P10275). In words: qHTS assay to identify small molecule antagonists of the androgen receptor (AR) signaling pathway using the MDA cell line in the presence of 0.5 nM R1881 (AID 1259243). Further: nearly all actives have a fitted effect of over 50% in size. The essentials:
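Cells: MDA-kb2 (MMTV-luc). Stimulus: 0.5 nM R1881. Time: 16 hr, 37C, no CO2. Detection: ONE-Glo luminescence after 30 min at RT.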

The nature of assay [20]: qHTS assay to identify small molecule phospholipidosis (PLD) inducers (AID 1259344; active means well fitted curve in the direction sought with a large enough effect; an effect the other way counts as inactive or inconclusive). The essentials: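 Phospholipid accumulation was scored by imaging: fixed, Hoechst-counterstained HepG2 cells stained with LipidTOX Red after 24 h compound exposure at 37 C. Read-outs were pit count and pit intensity per well or per cell, with amiodarone and DMSO controls.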

Records with an inconclusive call do not appear. Active and inactive are the calls of the source. Unless noted, the call rests on the fitted dose curve; in most records, active means well fitted curve in the direction sought with a large enough effect in the repeat runs; inconclusive means weak or mixed curves; inactive means no such curve, though single readings can be large; an effect the other way counts as inactive or inconclusive.

Estrogen receptor (Homo sapiens), sequence (P03372 whole entry, looked up): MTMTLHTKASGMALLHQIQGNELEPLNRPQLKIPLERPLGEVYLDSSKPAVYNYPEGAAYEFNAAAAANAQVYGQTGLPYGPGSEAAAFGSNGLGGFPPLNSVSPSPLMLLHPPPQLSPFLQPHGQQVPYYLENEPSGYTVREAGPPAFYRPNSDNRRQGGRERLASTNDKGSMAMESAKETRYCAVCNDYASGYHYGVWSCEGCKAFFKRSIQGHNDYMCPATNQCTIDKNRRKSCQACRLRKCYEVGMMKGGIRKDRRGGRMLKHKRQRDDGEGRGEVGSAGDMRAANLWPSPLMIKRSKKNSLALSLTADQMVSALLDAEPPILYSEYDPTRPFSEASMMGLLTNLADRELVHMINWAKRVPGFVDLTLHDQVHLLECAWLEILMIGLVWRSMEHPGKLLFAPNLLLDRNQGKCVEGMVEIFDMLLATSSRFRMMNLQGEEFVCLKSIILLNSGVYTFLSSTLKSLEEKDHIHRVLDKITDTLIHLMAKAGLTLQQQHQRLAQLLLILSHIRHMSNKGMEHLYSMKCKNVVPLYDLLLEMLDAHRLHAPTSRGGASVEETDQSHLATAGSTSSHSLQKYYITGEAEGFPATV
Androgen receptor (Homo sapiens), sequence (P10275 whole entry, looked up): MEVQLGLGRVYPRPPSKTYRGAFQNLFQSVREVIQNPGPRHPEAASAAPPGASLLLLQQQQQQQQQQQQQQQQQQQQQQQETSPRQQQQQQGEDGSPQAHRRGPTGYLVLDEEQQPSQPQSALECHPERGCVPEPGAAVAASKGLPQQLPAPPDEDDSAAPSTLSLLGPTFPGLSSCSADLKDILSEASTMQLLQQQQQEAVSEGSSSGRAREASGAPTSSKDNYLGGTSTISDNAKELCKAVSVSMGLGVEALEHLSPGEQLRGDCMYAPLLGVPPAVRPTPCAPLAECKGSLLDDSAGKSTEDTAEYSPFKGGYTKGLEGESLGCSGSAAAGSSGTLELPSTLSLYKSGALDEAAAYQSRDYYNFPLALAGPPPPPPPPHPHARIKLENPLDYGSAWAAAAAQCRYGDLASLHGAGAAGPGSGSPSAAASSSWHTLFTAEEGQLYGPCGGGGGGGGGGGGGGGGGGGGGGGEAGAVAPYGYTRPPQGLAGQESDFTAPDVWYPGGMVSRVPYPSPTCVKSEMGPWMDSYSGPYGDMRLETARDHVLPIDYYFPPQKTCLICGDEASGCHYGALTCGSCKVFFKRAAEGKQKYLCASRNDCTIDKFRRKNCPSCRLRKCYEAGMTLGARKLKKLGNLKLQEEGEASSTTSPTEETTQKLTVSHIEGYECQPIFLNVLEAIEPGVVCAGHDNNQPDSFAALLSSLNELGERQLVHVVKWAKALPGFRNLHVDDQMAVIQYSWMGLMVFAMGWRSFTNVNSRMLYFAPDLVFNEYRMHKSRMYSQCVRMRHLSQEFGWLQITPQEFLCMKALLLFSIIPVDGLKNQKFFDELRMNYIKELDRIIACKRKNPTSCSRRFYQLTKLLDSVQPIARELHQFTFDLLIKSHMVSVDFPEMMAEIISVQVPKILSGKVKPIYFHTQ

On to `CC(=O)CCc1ccc2c(c1)OCO2`, for which the Potency result in assay [1], in assay [3], in assay [4], in [5], in [6] and in assay [7] was “inactive” each time. Besides, the Potency result in assay [8], in [9], in [10], in assay [12], in [13] and in assay [15] was “inactive” each time. In assay [16], the Potency result was “inactive”. Also, the compound was classed as inactive in assay [2], in assay [11], in [14] and in assay [17].
With `c1cc[c]([Hg][c]2ccccc2)cc1`, the Potency is 38.9 µM (active) in assay [1], 49 µM (active) in [3], 34.7 µM (active) in assay [6] and 2.43 µM (active) in assay [13]. Also, the outcome in assay [2], in assay [11], in assay [14] and in assay [17] was inactive. Besides, the Potency result in assay [4], in [5], in [9], in assay [10], in assay [12] and in [15] was “inactive” each time.
As for `C#C[C@]1(O)C=C[C@H]2[C@@H]3CCC4=CC(=O)CC[C@@H]4[C@H]3CC[C@@]21CC`, the Potency entry in assay [1], in assay [3], in assay [4], in assay [5], in assay [7] and in [8] was “inactive” throughout. In addition, the Potency result in [9], in assay [10], in assay [19], in assay [12], in assay [13] and in assay [15] was “inactive” throughout. For the same compound, the Potency result in assay [16] was “inactive”. The result in assay [2], in assay [18], in [11], in assay [20], in assay [14] and in [17] was inactive.
Take `CCC(=O)C(CCN(C)C)(c1ccccc1)c1ccccc1`: the Potency entry in [1], in assay [3], in assay [4], in [5], in [7] and in assay [8] was “inactive” in each case. The Potency result in [9], in assay [10], in assay [19], in assay [12], in assay [13] and in assay [15] was “inactive” each time. Moreover, in assay [16], the Potency entry is “inactive”. Moreover, the outcome in assay [2], in assay [18], in assay [11], in assay [14] and in assay [17] was inactive.
For the compound `O=[N+]([O-])c1cc(Cl)c(Cl)c(Cl)c1`, in [1], the Potency was 21.7 µM (active). In addition, the compound was classed as inactive in assay [2], in [14] and in assay [17]. Besides, the Potency entry in assay [3], in assay [4], in assay [5], in [6], in assay [7] and in assay [9] was “inactive” throughout. In addition, the Potency result in [10], in assay [12], in assay [13], in [15] and in assay [16] was “inactive” in each case.
As for `CCC(=O)c1ccccc1`, the Potency result in assay [1], in assay [3], in assay [4], in assay [5], in [6] and in assay [7] was “inactive” each time. In addition, the Potency result in assay [8], in assay [9], in [10], in [19], in assay [12] and in [13] was “inactive” throughout. Further, the Potency entry in [15] and in assay [16] was “inactive” throughout. In addition, the compound was classed as inactive in assay [2], in [11], in assay [14] and in assay [17].
Take `COCC(=O)N(c1c(C)cccc1C)N1CCOC1=O`: the Potency result in assay [1], in assay [3], in assay [4], in [5], in assay [6] and in [7] was “inactive” throughout. The Potency result in assay [9], in [10], in assay [13], in assay [15] and in assay [16] was “inactive” throughout. Besides, the call in assay [2], in [11], in [14] and in assay [17] was inactive.
In the case of `CCCCP(CCCC)CCCC`, the Potency result in [1], in assay [3], in [4], in assay [5], in assay [6] and in [7] was “inactive” in each case. The Potency result in [9], in [10], in assay [12], in assay [13], in [15] and in assay [16] was “inactive” throughout. Moreover, the compound was called inactive in [2], in assay [11], in assay [14] and in [17].

(Values after PubChem BioAssay (Tox21).)
